Screening data deposited in PubChem BioAssay by several laboratories.
Mtb FBA inh = inhibits M. tuberculosis FBA enzyme. 360,000 tested, 2.3% active. purified M. tuberculosis FBA, fluorescence read-out. inhibition, % at 1 µM. P9WQA3;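 note: 0% = vehicle and 100% = reference inhibitor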
Target sequence (P9WQA3 whole entry, looked up): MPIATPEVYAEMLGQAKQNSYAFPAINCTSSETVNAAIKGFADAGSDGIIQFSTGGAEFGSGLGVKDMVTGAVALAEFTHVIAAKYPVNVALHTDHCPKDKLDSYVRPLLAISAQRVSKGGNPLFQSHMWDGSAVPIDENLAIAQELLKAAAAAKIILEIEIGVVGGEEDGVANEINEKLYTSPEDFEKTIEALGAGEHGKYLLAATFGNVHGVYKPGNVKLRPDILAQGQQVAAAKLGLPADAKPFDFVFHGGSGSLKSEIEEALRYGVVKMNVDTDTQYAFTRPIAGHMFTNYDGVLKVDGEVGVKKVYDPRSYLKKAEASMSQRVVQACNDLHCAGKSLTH
FadD28 binding = inhibitors of Mycobacterium tuberculosis FadD28 bisubstrate binding | inhibition, % at 12.5 µM | 360,000 tested, 0.22% active | FadD28 bisubstrate probe binding, fluorescence polarization; in the data active = inhibition above about 8.5%, passing the limit was not always enough
SARS 3CLpro inh = SARS-CoV 3CLpro protease inhibition; P0C6X7; recombinant SARS-CoV 3CLpro, quenched FRET peptide cleavage; inhibition, % at 6 µM; 290,000 tested, 0.14% active; in the data active = inhibition above about 12%
Mtb BioA inh = blocks M. tuberculosis BioA enzyme activity; purified M. tuberculosis BioA enzyme, plate reader; inhibition, % at 9.99 µM; 360,000 tested, 0.096% active; AID 602481; in the data active = inhibition above about 40%
GDH-TPI counter-1 = GDH-TPI coupled enzyme inhibition counter-screen | GDH-TPI coupled enzyme counterscreen, NADH absorbance | inhibition, % at 4.8 µM | 360,000 tested, 1.2% active | AID 588335; in the data active = inhibition above about 30%;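 note: 0% = DMSO wells and 100% = wells lacking the enzyme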
Mtb FBA confirm = confirmation of M. tuberculosis fructose-bisphosphate aldolase inhibitors. shares compounds with Mtb FBA inh. purified M. tuberculosis FBA, fluorescence read-out. inhibition, % at 1 µM. 5,600 tested, 78% active. AID 651616;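 note: 0% = vehicle wells and 100% = reference inhibitor wells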
GDH-TPI counter-2 = counter-screen for M. tuberculosis FBA inhibitors: GDH-TPI coupled enzyme inhibition | shares compounds with Mtb FBA inh | GDH-TPI coupled enzyme counterscreen, fluorescence | inhibition, % at 1 µM | 5,600 tested, 81% active | AID 652141; in the data active = inhibition above about 10%
The depositor's hits bear a star. Hits are enriched below; roughly 3.1% of the tested compounds scored in any of these assays. Cut-off read from the data, not from the text of the source, unless noted: active = inhibition above about 27%; inactive = the rest.

Results for CCCN(CC(=O)Nc1ccccc1C)C(=O)c1ccc(-c2ccc(C(C)=O)cc2)o1 ?
Mtb FBA inh: 73*; FadD28 binding: -1; Mtb BioA inh: 20; GDH-TPI counter-1: 31*; Mtb FBA confirm: -4; GDH-TPI counter-2: -15

How did Cc1ccc(S(=O)(=O)N(C)C)cc1NC(=S)Nc1cccc2ccccc12 do in these assays?
Mtb FBA inh: 34*; FadD28 binding: -5; SARS 3CLpro inh: 5; Mtb BioA inh: 0; GDH-TPI counter-1: -3; Mtb FBA confirm: active; GDH-TPI counter-2: 194*

Results for C=CCNC(=O)c1ccc2nc(-c3ccccc3)c(-c3ccccc3)nc2c1 ?
Mtb FBA inh: 32*; FadD28 binding: -5; SARS 3CLpro inh: 0; Mtb BioA inh: 0; GDH-TPI counter-1: 10; Mtb FBA confirm: active; GDH-TPI counter-2: 175*

Results for O=C(CN1CCOCC1)N[C@@H]1CC[C@@H](CCn2cc(C3CC3)nn2)O[C@@H]1CO ?
Mtb BioA inh: -2

Results for CN(C)C(=O)C[C@H]1C[C@H]2c3cc(NC(=O)C4CCOCC4)ccc3O[C@H]2[C@H](CO)O1 ?
Mtb BioA inh: 1

What do the screens show for `c1ccc2c(c1)ccc1[nH]c3c(c12)CCCC3`?
Mtb FBA inh: 43*; FadD28 binding: 3; Mtb BioA inh: -2; GDH-TPI counter-1: 11; Mtb FBA confirm: 75*; GDH-TPI counter-2: 69*

What do the screens show for `COc1cc2cc(CN(Cc3nnnn3Cc3ccccc3)CC3CCCO3)c(=O)[nH]c2cc1OC` (configuration not stated)?
Mtb FBA inh: 35*; FadD28 binding: -2; SARS 3CLpro inh: 0; Mtb BioA inh: 1; GDH-TPI counter-1: 0; Mtb FBA confirm: 136*; GDH-TPI counter-2: 144*

What do the screens show for `C1=C[C@@H]2CCN(Cc3ccccc3)Cc3cccc(c32)C1`?
Mtb FBA inh: 28*; FadD28 binding: 1; Mtb BioA inh: -3; GDH-TPI counter-1: 18; Mtb FBA confirm: active; GDH-TPI counter-2: active

How did CN1CCc2c(sc(/N=C/c3ccco3)c2C(N)=O)C1 do in these assays?
Mtb FBA inh: 40*; FadD28 binding: -1; SARS 3CLpro inh: -4; Mtb BioA inh: -6; GDH-TPI counter-1: 21; Mtb FBA confirm: 42*; GDH-TPI counter-2: 24*

What do the screens show for `COCCCNC(=O)Cc1c(C)c2c(cc(C)c3c(C(C)(C)C)coc32)oc1=O`?
Mtb FBA inh: 36*; FadD28 binding: -3; SARS 3CLpro inh: 0; Mtb BioA inh: 1; GDH-TPI counter-1: 7; Mtb FBA confirm: 62*; GDH-TPI counter-2: 54*

Results for CCOC(=O)CCc1c(C)nc2cc(-c3ccccc3OC)[nH]n2c1=O ?
Mtb FBA inh: 28*; FadD28 binding: 0; SARS 3CLpro inh: 2; Mtb BioA inh: -2; GDH-TPI counter-1: -6; Mtb FBA confirm: 138*; GDH-TPI counter-2: 124*

How did COc1ccc(C2=CC(c3ccc(C)cc3)n3nnnc3N2)cc1 (configuration not stated) do in these assays?
Mtb FBA inh: 21; FadD28 binding: -1; SARS 3CLpro inh: 7; Mtb BioA inh: -12; GDH-TPI counter-1: 25

Results for CCOC(=O)c1sc2nc(C)nc(NCc3cccnc3)c2c1C ?
Mtb FBA inh: 44*; FadD28 binding: -4; SARS 3CLpro inh: 2; GDH-TPI counter-1: 0; Mtb FBA confirm: 108*; GDH-TPI counter-2: 88*

What do the screens show for `C[C@@H]1CN([C@H](C)CO)C(=O)c2cc(C#C[C@@H](C)O)cnc2O[C@@H]1CN(C)C(=O)c1ccccc1`?
Mtb BioA inh: -3

How did Cc1coc2c1c(C)cc1oc(=O)c(CC(=O)NCCC(=O)O)c(C)c12 do in these assays?
Mtb FBA inh: 91*; FadD28 binding: -2; SARS 3CLpro inh: 3; Mtb BioA inh: -1; GDH-TPI counter-1: 10; Mtb FBA confirm: 62*; GDH-TPI counter-2: 57*

Results for CCOc1ccc2oc(C(=O)OCC(=O)N3CC(C)OC(C)C3)c(C)c2c1 (configuration not stated) ?
Mtb FBA inh: 46*; FadD28 binding: -2; Mtb BioA inh: 0; GDH-TPI counter-1: 5; Mtb FBA confirm: active; GDH-TPI counter-2: active

What do the screens show for `CC1(C)CC(=O)c2sc(NC(=O)C3CC3)nc2C1`?
Mtb FBA inh: -1; FadD28 binding: 1; SARS 3CLpro inh: 0; Mtb BioA inh: 3; GDH-TPI counter-1: 12

What do the screens show for `N#C/C(=C\c1c(Cl)cccc1Cl)c1nc2ccccc2[nH]1`?
Mtb FBA inh: 2; FadD28 binding: -3; SARS 3CLpro inh: 4; Mtb BioA inh: 3; GDH-TPI counter-1: 12

What do the screens show for `CCOc1ccc(-c2cnc3cccnn23)cc1`?
Mtb FBA inh: 9; FadD28 binding: -3; Mtb BioA inh: 0; GDH-TPI counter-1: 16

How did COc1ccc(C(=O)Nc2c(-c3ccccc3)nc3ccccn23)c(OC)c1 do in these assays?
Mtb FBA inh: 1; SARS 3CLpro inh: 4; Mtb BioA inh: -1; GDH-TPI counter-1: 6

How did CN1CCN(c2cc(N3CCN(C(=O)c4ccco4)CC3)c3c4c(onc24)-c2ccccc2C3=O)CC1 do in these assays?
Mtb FBA inh: -2; FadD28 binding: 1; SARS 3CLpro inh: -5; Mtb BioA inh: 0; GDH-TPI counter-1: 10

How did CCOC(=O)CC(=O)CSc1nc2c(c(C)c1C#N)CCC2 do in these assays?
Mtb FBA inh: 31*; FadD28 binding: -3; SARS 3CLpro inh: 5; GDH-TPI counter-1: 3; Mtb FBA confirm: 82*; GDH-TPI counter-2: 47*

How did O=C1CC(c2ccc(O)cc2)Oc2cc(O)cc(O)c21 (configuration not stated) do in these assays?
Mtb FBA inh: -1; FadD28 binding: -4; SARS 3CLpro inh: -2; Mtb BioA inh: 1; GDH-TPI counter-1: 27

Results for C[C@@H]1CN([C@@H](C)CO)C(=O)c2ccccc2-c2ccccc2CO[C@H]1CN(C)S(=O)(=O)c1ccc(C(F)(F)F)cc1 ?
Mtb BioA inh: 1

What do the screens show for `Cc1ccc(-c2nn(-c3ccccc3)cc2/C=C/C(=O)O)o1`?
Mtb FBA inh: 39*; FadD28 binding: -4; SARS 3CLpro inh: 0; Mtb BioA inh: -1; GDH-TPI counter-1: 16; Mtb FBA confirm: -2; GDH-TPI counter-2: -3

What do the screens show for `Cc1cccc(NC(=O)CSCC(=O)NCc2cccc(C(F)(F)F)c2)c1`?
Mtb FBA inh: 0; FadD28 binding: -6; SARS 3CLpro inh: 6; Mtb BioA inh: 1; GDH-TPI counter-1: -12

What do the screens show for `COc1ccc(CCNc2oc(-c3ccccc3OC)nc2C#N)cc1OC`?
Mtb FBA inh: 86*; FadD28 binding: 0; SARS 3CLpro inh: -2; Mtb BioA inh: 3; GDH-TPI counter-1: 9; Mtb FBA confirm: 96*; GDH-TPI counter-2: 70*

Results for Cc1cc(N2CCOCC2)nc2ccc(NC(=S)N3CCCCC3C)cc12 (configuration not stated) ?
Mtb FBA inh: 36*; FadD28 binding: -1; SARS 3CLpro inh: -1; Mtb BioA inh: -1; GDH-TPI counter-1: 14; Mtb FBA confirm: 122*; GDH-TPI counter-2: 95*

What do the screens show for `CC(Oc1ccc2c(-c3ccccc3)cc(=O)oc2c1)C(=O)N1CCOCC1` (configuration not stated)?
Mtb FBA inh: -2; FadD28 binding: -2; Mtb BioA inh: 11; GDH-TPI counter-1: 20
